Assay outcomes: PubChem, several laboratories
dFosB act-1: activators of delta FosB homodimer, primary screen, biochemical, fluorescence polarization, TAMRA-CDK5 oligo, single point. purified delta FosB; percent of positive-control signal above neutral wells. activation, % at 25 µM. 0.99% of 340,000 active. Protein FosB (Mus musculus), P13346. AID 493131, 2011;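 active = mean activation above about 17%, with every replicate also reaching it, limit read from the data, passing the limit was not always enough; inconclusive = only one of the two conditions met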
Target sequence (P13346 whole entry, looked up): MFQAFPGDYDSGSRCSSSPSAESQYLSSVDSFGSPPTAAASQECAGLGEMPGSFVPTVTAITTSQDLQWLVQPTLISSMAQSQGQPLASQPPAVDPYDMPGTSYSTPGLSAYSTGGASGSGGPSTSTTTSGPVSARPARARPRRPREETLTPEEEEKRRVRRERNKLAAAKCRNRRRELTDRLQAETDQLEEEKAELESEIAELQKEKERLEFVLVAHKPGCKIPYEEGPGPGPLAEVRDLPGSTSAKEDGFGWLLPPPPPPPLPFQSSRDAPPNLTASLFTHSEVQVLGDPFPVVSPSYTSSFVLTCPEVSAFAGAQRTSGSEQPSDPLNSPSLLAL
Vif imaging: HIV Vif self-association inhibitors, primary screen, imaging, HEK293T, single point | HEK293T cells, Vif self-association by quenched fluorescence, 24 h | inhibition, % at 7.49 µM | 0.35% of 340,000 active | AID 602346, 2012; in the data active = inhibition above about 50%, passing the limit was not always enough; inconclusive = no clear call, values can overlap the other calls; inactive = below about 31%
GSIS activator: GLuc luminescence reporter in INS-1E cells, primary screen for activators of glucose-dependent secretion of insulin | INS-1E GLuc reporter insulin secretion, 2-3 h | activation, % at 16.6 µM | 0.61% of 370,000 active | AID 743287, 2014;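 active = lowest replicate activation of at least 40%, so every replicate reaches that level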;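 also: 0% = median of neutral control wells and 100% = median of IBMX positive control wells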
A1 inh: caspase 3/7 activation in MEF A1-2A-BIM cells, primary screen, A1 inhibitor project, cell-based, luminescence, HTS; Caspase-Glo 3/7 luminescence, 3 h; percent of clofoctol response, vehicle zero; caspase activation, % (no concentration beside the values); 0.066% of 330,000 active; AID 2462, 2010;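 active = over half of replicate activation scores above 10%, or exactly half above 10 with the replicate mean above 10; inconclusive = replicate mean below 10 yet half the replicates above 10; inactive = over half of replicates below 10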
Neddylation inh: inhibitors of cullin neddylation, primary screen, biochemical, TR-FRET, uHTS, NAE and Ubc12; inhibition, % at 25 µM; 0.58% of 360,000 active; in the data active = inhibition above about 36%
dFosB act-2: activators of mouse delta FosB DNA binding, confirmation, biochemical, fluorescence polarization, TAMRA-CDK5 oligo, cherry-picked samples | shares compounds with dFosB act-1 | purified delta FosB; normalised: neutral wells 0, positive control 100 | activation, % at 24.9 µM | 2,400 tested, under 10 active | AID 588690, 2011;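 active = highest replicate activation at or above 34% and every replicate reaching that threshold; inconclusive = meets only one of the two criteria; inactive = meets neither criterion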;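 also: higher polarization means more probe DNA bound by delta FosB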
* = called active by the depositor; ? = inconclusive; . = no result shown. Shown are actives, neighbours in structure and some others; about 1.9% of the full set was active somewhere.

SMILES	dFosB act-1	Vif imaging	GSIS activator	A1 inh	Neddylation inh	dFosB act-2
Cc1n[nH]c(C)c1CCc1nc2c3ccccc3nc(SCC(=O)Nc3ccccc3F)n2n1	56.8*	-0.3	.	1.9	-3.6	5.6
CCc1c(C)c(C#N)c2nc3ccccc3n2c1NCCCN(C)C	.	.	15.0	.	26.1	.
O=C(CCCCCn1c(=S)[nH]c2ccccc2c1=O)NCc1ccc2c(c1)OCO2	44.0*	-4.8	.	-0.2	-277.9	2.6
CCOc1cc(/C=N/NC(=O)Cn2nc([N+](=O)[O-])cc2C)ccc1OCc1ccc(F)cc1	35.3*	3.1	.	-0.8	-4.1	2.2
O=C(CSCc1ccc(Cl)cc1)N/N=C/c1c(Cl)cccc1Cl	26.9*	10.4	7.9	-0.2	2.7	1.1
O=C(C[C@H]1CC[C@H](NC(=O)C2CCOCC2)[C@@H](CO)O1)NCC1CC1	.	.	14.3	.	.	.
COc1cc(C(=O)NCc2ccc(-c3nc4ccccc4o3)cc2)cc(OC)c1OC	27.3*	.	.	-0.4	-15.7	5.3
COc1cc(/C=N/NC(=O)c2cccc([N+](=O)[O-])c2)ccc1OCc1ccc(C)cc1	49.6*	-4.4	51.2	-1.4	2.0	4.5
CCCN(C)C[C@H]1OCCCC[C@@H](C)Oc2ccc(NC(=O)Nc3ccc(OC)cc3)cc2C(=O)N([C@@H](C)CO)C[C@H]1C	.	.	-4.3	.	.	.
Cc1ccc(C)c(NC(=O)Cn2cc(C(=O)C3CC3)c3ccccc32)c1	72.0*	7.6	2.3	-0.1	-43.3	0.2
COc1ccc(CN2CCN(c3nc4ccccc4s3)CC2)cc1	5.8	-10.8	21.4	.	6.2	.
O=C([C@@H]1N[C@@H]2c3ccc(C4=CCCC4)c(=O)n3C[C@@H]2[C@H]1CO)N1CCc2ccccc2C1	.	.	-3.3	.	.	.
C=CCn1c(SCC(=O)Nc2ccccc2OC)nc2c([nH]c3ccccc32)c1=O	44.2*	.	25.0	0.2	4.8	0.0
CC(=O)N(C)C[C@H]1Oc2cc(C#Cc3ccccc3)ccc2S(=O)(=O)N([C@@H](C)CO)C[C@@H]1C	.	.	-21.6	.	.	.
CN(C)c1nc(NCc2ccccc2)nc(N/N=C/c2ccc(Cl)cc2Cl)n1	17.4*	1.0	.	0.0	-3.5	5.0
O=C(Nc1ccc2oc(-c3ccccc3F)nc2c1)c1cncc(Br)c1	22.3*	-8.8	.	-0.4	15.4	1.2
Cc1cc(C(=O)Nc2cccc3c2O[C@H](CN(C)S(=O)(=O)c2cn(C)cn2)[C@H](C)CN([C@@H](C)CO)C3=O)n(C)n1	.	.	22.0	.	.	.
Cc1ccc(C(=O)OCC(=O)Nc2cc(F)ccc2F)cc1NC(=O)c1ccco1	31.6*	1.4	.	0.2	2.9	8.2
O=C(C[C@@H]1CC[C@@H](NC(=O)Nc2cc(F)ccc2F)[C@H](CO)O1)NCc1ccc2c(c1)OCO2	.	.	-1.8	.	.	.
O=C(NC(=S)Nc1cccc(NC(=O)c2ccc(Cl)cc2Cl)c1)c1cccs1	43.9*	-3.8	-15.1	1.7	-1.9	-0.7
COc1ccc(S(=O)(=O)Nc2ccc3c(c2)CC(=O)N([C@H](C)CO)C[C@@H](C)[C@H](CN(C)CC2CCCCC2)O3)cc1	.	.	-5.1	.	.	.
CN1CCN(C(=O)C[C@H]2C[C@H]3c4cc(NC(=O)Cc5ccncc5)ccc4O[C@H]3[C@@H](CO)O2)CC1	.	.	0.8	.	.	.
CCCN(C)C[C@@H]1Oc2cc(C#C[C@@H](C)O)ccc2S(=O)(=O)N([C@H](C)CO)C[C@@H]1C	.	.	-2.3	.	.	.
Clc1cc(Cl)cc(Nc2ncnc(-n3cccc3)n2)c1	29.9*	-14.9	10.7	0.3	3.8	-0.9
CCOc1ccc(OCCNC(=O)c2cc(C3CC3)nc3c2cnn3C(C)C)cc1	-2.3	-3.4	-46.0	.	14.2	.
